Results published in PubChem BioAssay AID1159580 (chemical genetic matrix, 2015).
“And” between values parts separate entries of the source, which are not always exact repeats. Equal entries are not always repeated. Among all 5,500 compounds or so, about 2,000 (36%) were called active. About 18% were inconclusive and are not listed. No stated cut-off is given here; in the data, active means normalized growth mostly below about 0.91 (no sharp cut-off); inconclusive means no clear call, values can overlap the other calls; inactive means mostly above about 0.92. The list shows a part of the results.

Experiment: chemical genetic growth profiling, strain panel (AID 1159580);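 further: tested at 20 µM; growth read once vehicle control cultures reached saturation at 30 °C; 1 = growth at the plate median or of vehicle wells; lower values mean less growth of the strain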
Details: S. cerevisiae deletion strains, growth OD

Measured: normalized growth

NC[C@@H]1O[C@H](O[C@@H]2[C@@H](CO)OC(O[C@@H]3[C@@H](O)[C@H](N)C[C@H](N)[C@H]3OC3O[C@H](CN)[C@@H](O)[C@H](O)[C@H]3N)[C@@H]2O)[C@H](N)[C@@H](O)[C@@H]1O (some centres not stated)
inactive: locus YAL013W, strain DEP1, hits give low values 1 | locus YAL021C, strain ccr4, hits give low values 1.01 | locus YAL026C, strain drs2, hits give low values 1.02 | locus YAL030W, strain snc1, hits give low values 1.02 | locus YBL061C, strain skt5, hits give low values 1.03 | locus YBR009C, strain hhf1, hits give low values 1.03 | locus YBR021W, strain FUR4, hits give low values 0.966 | locus YBR023C, strain chs3, hits give low values 1.06 | locus YBR171W, strain sec66, hits give low values 1.04 | locus YBR229C, strain ROT2, hits give low values 1 | locus YBR231C, strain swc5, hits give low values 1.01 | locus YBR279W, strain paf1, hits give low values 1.01 | locus YCL011C, strain gbp2, hits give low values 1.03 | locus YCL016C, strain dcc1, hits give low values 1.05 | locus YCL029C, strain bik1, hits give low values 1.02 | locus YCL061C, strain MRC1, hits give low values 1.01 | locus YCL069W, strain vba3, hits give low values 1.02 | locus YCR088W, strain abp1, hits give low values 1.02 | locus YDL005C, strain med2, hits give low values 1.01 | locus YDL035C, strain GPR1, hits give low values 1.01 | locus YDL040C, strain nat1, hits give low values 1.02 | locus YDL074C, strain BRE1, hits give low values 1.01 | locus YDL101C, strain DUN1, hits give low values 1.01 | locus YDL134C, strain PPH21, hits give low values 1 | locus YDL185W, strain tfp1, hits give low values 1.01 | locus YDL192W, strain arf1, hits give low values 1.02 | locus YDR001C, strain nth1, hits give low values 1.02 | locus YDR069C, strain doa4, hits give low values 1.03 | locus YDR101C, strain arx1, hits give low values 1 | locus YDR137W, strain rgp1, hits give low values 1.06 | locus YDR150W, strain NUM1, hits give low values 1.01 | locus YDR159W, strain sac3, hits give low values 0.997 | locus YDR162C, strain NBP2, hits give low values 1.01 | locus YDR195W, strain ref2 1.01 | locus YDR297W, strain sur2, hits give low values 1.02 | locus YDR318W, strain mcm21, hits give low values 1.01 | locus YDR334W, strain swr1, hits give low values 1.02 | locus YDR335W, strain msn5, hits give low values 1.02 | locus YDR388W, hits give low values 1.01 | locus YDR392W, strain spt3, hits give low values 0.944 | locus YDR502C, strain sam2, hits give low values 1.03 | locus YEL003W, strain gim4, hits give low values 1.02 | locus YEL037C, strain rad23, hits give low values 1.03 | locus YEL061C, strain CIN8 (second series), hits give low values 1.03 | locus YEL061C, strain CIN8, hits give low values 1.01 | locus YER015W, strain faa2, hits give low values 1.03 | locus YER016W, strain bim1, hits give low values 1.02 | locus YER110C, hits give low values 1.01 | locus YER111C, strain swi4, hits give low values 1.02 | locus YER155C, strain BEM2 (second series), hits give low values 0.973 | locus YER155C, strain BEM2, hits give low values 1.01 | locus YER167W, strain BCK2, hits give low values 1.02 | locus YFR010W, strain ubp6, hits give low values 1.03 | locus YGL078C, strain dbp3, hits give low values 1.01 | locus YGL086W, strain mad1, hits give low values 1 | locus YGL167C, strain pmr1, hits give low values 1.03 | locus YGL173C, strain kem1, hits give low values 1.03 | locus YGL227W, strain vid30, hits give low values 1.03 | locus YGL240W, strain doc1, hits give low values 1 | locus YGL248W, strain PDE1, hits give low values 1.01 | locus YGL253W, strain hxk2, hits give low values 1.03 | locus YGR078C, strain PAC10, hits give low values 1.02 | locus YGR135W, strain pre9, hits give low values 1.07 | locus YGR229C, strain SMI1, hits give low values 1 | locus YGR252W, strain gcn5, hits give low values 0.957 | locus YHR013C, strain ard1, hits give low values 1.05 | locus YHR027C, strain rpn1, hits give low values 1.03 | locus YHR030C, strain SLT2, hits give low values 1.02 and 0.985 | locus YHR079C, strain IRE1 (second series), hits give low values 1.02 | locus YHR079C, strain IRE1, hits give low values 0.983 | locus YHR094C, strain hxt1, hits give low values 1.01 | locus YHR129C, strain ARP1, hits give low values 1 | locus YHR142W, strain chs7, hits give low values 1.05 | locus YHR200W, strain rpn10, hits give low values 1.03 | locus YIL066C, strain RNR3, hits give low values 1.03 | locus YIL073C, strain SPO22, hits give low values 1.07 | locus YIL125W, strain kgd1, hits give low values 1.02 | locus YIR030C, strain dcg1, hits give low values 1.01 | locus YJL092W, strain hpr5, hits give low values 1.03 | locus YJL095W, strain BCK1 (second series), hits give low values 1.03 | locus YJL095W, strain BCK1, hits give low values 1.02 and 0.991 | locus YJL115W, strain asf1, hits give low values 1.03 | locus YJL129C, strain trk1, hits give low values 1.06 | locus YJL134W, strain LCB3, hits give low values 0.993 | locus YJL154C, strain vps35, hits give low values 1.02 | locus YJL164C, strain tpk1, hits give low values 1.01 | locus YJL166W, strain qcr8, hits give low values 1.04 | locus YJL168C, strain set2, hits give low values 1.01 | locus YJL187C, strain SWE1 (second series), hits give low values 1.01 | locus YJL187C, strain SWE1, hits give low values 1.01 | locus YJR043C, strain POL32, hits give low values 1.01 | locus YJR066W, strain TOR1, hits give low values 0.929
